A selection: hits, their analogues and other compounds. The true share with any hit is near 2.2%.
aSyn 5UTR inh: 5' untranslated region of α-synuclein, MLPCN primary screen | hit rate 0.82% among 300,000 | inhibition, % (tested at 7.5 µM) | alpha-synuclein 5'UTR reporter, inhibitor activity | AID 1813; in the data active means inhibition above about 60%;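 further: H4 neuroglioblastoma cells stably carrying SNCA 5'UTR luciferase fusion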
APP 5UTR inh: APP translation inhibition. SH-SY5Y APP 5'UTR-luciferase reporter, luminescence. inhibition, % at 2 µM. hit rate 0.82% among 190,000;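 active means inhibition above a set limit, derived from the sample mean plus 3 SD, cut at about 45% in these data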
IEC-6 tox: IEC-6 cytotoxicity, counter-screen for KLF5 inhibitors; luminescence viability; inhibition, % at 5 µM; hit rate 0.78% among 290,000; in the data active means inhibition above about 22%
KLF5 inhibitor: inhibitors of KLF5 expression | inhibition, % at 5 µM | AID 1700 | DLD-1 KLF5 promoter-luciferase reporter, luminescence | hit rate 0.23% among 290,000;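 active means inhibition above a per-plate limit of that plate's mean compound inhibition plus 3 SD, cut at about 60% in these data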;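 further: higher means less KLF5 promoter-driven luciferase light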
BaF3 parental: counter-screen for JAK2V617F inhibitors: parental Ba/F3 viability inhibitors | inhibition, % at 5.6 µM | CellTiter-Glo ATP luminescence | hit rate 1.1% among 220,000;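 active means inhibition above a per-campaign cutoff, the mean inhibition of all tested compounds plus 3 SD, cut at about 27% in these data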
Ba/F3 V617F tox: lowers viability of Ba/F3 cells expressing EpoR and JAK2V617F | inhibition, % at 5.6 µM | hit rate 1.1% among 220,000 | AID 1446 | ATP luminescence;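 active means inhibition above the campaign mean plus 3 SD over all tested compounds, cut at about 24% in these data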;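 further: cytokine-independent growth of Ba/F3 cells driven by EpoR plus mutant JAK2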
A number is an active result; . = inactive; / = no result given.

SMILES	aSyn 5UTR inh	APP 5UTR inh	IEC-6 tox	KLF5 inhibitor	BaF3 parental	Ba/F3 V617F tox
N#Cc1c(-c2ccccc2)nc(-c2ccccc2)[nH]c1=O	.	.	.	.	.	.
COC(=O)N/N=C/c1cn(Cc2ccccc2F)c2ccccc12	.	/	.	.	.	.
CCOc1ccccc1C1C2=C(COC2=O)Nc2cc3c(cc21)OCO3 (stereo not given)	116.9	95.8	90.8	62.9	73.9	83.0
COc1ccc(C(O)(CC(C)C)C(CN2CCOCC2)c2ccccc2)cc1 (stereo not given)	66.0	/	.	.	/	/
COC(=O)CCC(=O)NC(=S)Nc1sc(C)c(C)c1C(N)=O	89.5	93.9	40.5	.	71.3	75.0
CC(C)Oc1ccc(Cc2cnc(N)nc2N)cc1	.	.	.	.	.	.
COc1ccc(NC(=O)C(=O)N/N=C\c2ccc(CNC(=O)C(=O)Nc3ccc(C)c(C)c3)o2)c(OC)c1	88.4	/	.	.	/	/
CCOC(=O)c1c(NC(=S)NC(=O)c2cnn(CC)c2)sc2c1CCC(C)C2 (stereo not given)	.	.	.	.	.	.
O=C(Nc1cnccn1)c1ccc(Cl)cc1	.	/	.	.	/	/
O=[N+]([O-])c1ccc(-c2nc(C(Cl)Cl)c3ccccc3n2)cc1	129	/	.	.	.	.
CC(=NCc1cccc(Cl)c1)c1nc(-c2ccco2)oc1O	.	.	.	.	49.4	53.0
COc1ccc(CNC(=O)CSc2nnnn2-c2ccccc2)cc1	.	.	.	.	.	.
CCOC(=O)C1=C(c2ccccc2)ON(C)C1c1ccccc1 (stereo not given)	.	.	.	.	39.2	26.2
O=S(=O)(c1cccc(-c2nnc3n2CCCCC3)c1)N1CCCC1	/	.	.	.	.	.
Cc1ccc(C(C)NC(=O)c2ccc3c(c2)OCO3)cc1C (stereo not given)	.	/	.	.	/	/
O=C(CC(C(=O)N1CCc2ccccc21)n1ccnc1)NCC1CCCO1 (stereo not given)	.	.	.	.	95	.
Cc1ccc(N(C(=O)CNC(=O)c2ccco2)C(C(=O)NC2CCCCC2)c2cccnc2)cc1C (stereo not given)	.	/	.	.	/	/
CN(C)CCN(C(=O)c1ccc(S(=O)(=O)N2CCCC2)cc1)c1nc2ccc(Br)cc2s1	.	/	.	.	/	/
Cc1c(N/N=C(\C#N)C(=O)c2ccc(Cl)cc2)c(=O)n(-c2ccccc2)n1C	86.3	73.3	.	.	62.4	31.2
Cc1cc(C(=O)CSc2nc3ccccc3[nH]2)c(C)n1CC1CCCO1 (stereo not given)	.	.	.	.	40.3	.
O=C(COc1ccccc1)NCc1ccccc1	.	.	.	.	.	.
O=C(c1cc(S(=O)(=O)N2CCN(c3ccccc3)CC2)ccc1Cl)N1CCCCCCC1	.	/	/	/	/	/
CCN(CC(=O)Nc1ccccc1OC)CC(=O)Nc1ccccc1-c1ccccc1	/	.	24	.	.	.
NC(=O)c1oc2ccccc2c1NC(=O)c1ccc(F)cc1	.	.	.	.	.	.
O=[N+]([O-])c1ccc(Sc2cccc[n+]2[O-])c2nonc12	84.8	/	100.1	.	104.8	99.0
SMILES	aSyn 5UTR inh	APP 5UTR inh	IEC-6 tox	KLF5 inhibitor	BaF3 parental	Ba/F3 V617F tox
Cc1ccc(NC(=O)/C=C/c2ccc([N+](=O)[O-])s2)c(C)c1	.	93	.	.	.	.
Brc1ccc2c(c1)OCCOCCOc1cc(Br)ccc1OCCOCCOCCO2	73	.	.	.	.	.
O=C(NC(Cc1ccccc1)C(=O)O)/C(=C\c1ccccc1F)NC(=O)c1ccccc1 (stereo not given)	.	.	.	.	.	.
COCCn1c(C)cc(C2=NNC(=NC3CC3)SC2)c1C	112.1	87.7	.	79.5	.	.
COc1ccc(CCNC(=O)c2nonc2N)cc1OC	.	.	.	.	69.5	.
O=[N+]([O-])c1ccc(C[n+]2cc(-c3ccc(Cl)c(Cl)c3)n3c2CCCCC3)cc1	.	/	.	.	.	.
Nc1nc(Nc2ccccc2)nc(N2CCOCC2)c1[N+](=O)[O-]	.	58	.	.	.	.
O=C(N1CCCCC1)N1CCN(C(=O)N(c2ccccc2)c2ccccc2)CC1	.	.	.	.	.	.
O=C(Oc1c(CN2CCOCC2)cc(Cl)c2cccnc12)c1ccccc1F	106	75	.	.	.	.
O=C(CSc1nnnn1C1CCCCC1)Nc1ccccc1F	.	.	.	.	.	.
O=C(Cc1ccc(-c2ccccc2)cc1)NCc1ccccc1	104.5	92.8	78.1	.	80.8	81.3
O=c1[nH]cc(F)c(=O)[nH]1	.	.	86	.	83	86
Cc1cc(SCC(=O)N/N=C/c2ccc(O)c(O)c2O)c(C)cc1Br	68	.	.	.	.	.
N#C/C(=C\c1ccco1)C(=O)NCC1CCCO1 (stereo not given)	.	.	.	.	.	.
Cc1ccccc1Cn1cc(NC(=O)c2noc(C(C)C)c2[N+](=O)[O-])cn1	106	/	.	.	/	/
Nc1ccc(Oc2cccc(Oc3ccc(N)cc3)c2)cc1	87	49	.	.	.	.
CC(NC(=O)CCc1nnc(-c2ccc(-c3ccccc3)cc2)o1)c1nccs1 (stereo not given)	89	.	.	.	.	.
Cc1ccc[n+](CC(=O)/C=C2\N(C)c3ccccc3C2(C)C)c1	.	.	.	.	54	51
OC(COCc1ccc2c(c1)OCO2)CN1CCN(Cc2ccccc2)CC1 (stereo not given)	.	51	.	.	.	.
C=CCN=C1NN=C(c2cc(C)n(CCOC)c2C)CS1	85.8	.	.	.	.	.
CC(C)(C)c1ccc(NC(=O)c2ccc(=O)[nH]n2)cc1	.	/	.	.	/	/
N=C1S/C(=C\c2ccc(-c3cccc(Cl)c3)o2)C(=O)N1c1nccs1	.	.	.	.	.	.
COc1ccccc1NS(=O)(=O)c1cc(-c2cnc(C3CC3)o2)ccc1C	.	/	.	.	/	/
CC1c2cc3c(cc2CCN1CC(=O)Nc1ccccc1)OCCCO3 (stereo not given)	.	/	.	.	/	/
O=C(O)CCCC(=O)Nc1ccccc1SCCS(=O)(=O)c1ccc(Cl)cc1	.	/	.	.	/	/
SMILES	aSyn 5UTR inh	APP 5UTR inh	IEC-6 tox	KLF5 inhibitor	BaF3 parental	Ba/F3 V617F tox
Cc1ccc(C(=O)N/N=C/c2ccc([N+](=O)[O-])s2)cc1	108	70	.	.	.	.
CCOc1ccc(NC(C)=O)cc1	.	/	.	.	/	/
Cc1cn(C(=O)C(C)N2C(=O)c3ccccc3C2=O)c(C)n1 (stereo not given)	.	.	.	.	.	.
Cc1ccc2nc(CSc3nc(C)ccc3C#N)[nH]c2c1	79	.	.	.	.	.
COc1cccc2sc(N(CCCN(C)C)C(=O)c3ccc(S(=O)(=O)N4CCCc5ccccc54)cc3)nc12	64	/	.	.	/	/
Cc1ccc(NC(=O)Cc2sc(C)nc2-c2ccc(C)cc2)cc1	.	.	.	.	39.4	.
